About 79,000 compounds went through this panel and 15% of them were active in at least one assay; those are over-represented in the sample as a whole. Unmarked numbers belong to inactive results. Activity calls are given as the source filed them. Cut-off read from the data, not from the text of the source: active = growth inhibition above about 70%; inactive = the rest.

The text below walks through data of PubChem BioAssay (NCI).

Assay [1] in a line: NCI Yeast Anticancer Drug Screen. Data for the rad50 strain (AID 155).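 Note: 0% = growth of vehicle-only cultures of the same strain.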 The conditions noted are these: S. cerevisiae rad50 strain growth inhibition; at 50.0 µM; stronger effect = higher value. In outline: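 Yeast carrying a defined DNA repair defect were exposed to test compounds, and growth was compared with vehicle-treated controls to give percent inhibition.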
A short description of assay [2]: NCI Yeast Anticancer Drug Screen. Data for the mec2-1 strain (AID 157). Conditions: S. cerevisiae mec2-1 strain, at 50.0 µM, stronger effect = higher value. The method, boiled down:
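Each compound was tested on mec2-1 yeast, a strain altered in DNA damage repair or cell cycle control. Growth inhibition is reported relative to vehicle.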

Assay [3] in a line: NCI Yeast Anticancer Drug Screen. Data for the sgs1 mgt1 strain (AID 161).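 Note: 0% = growth of cultures given vehicle only.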 Conditions: S. cerevisiae sgs1 mgt1 strain, at 50.0 µM, stronger effect = higher value. In outline: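 Test agents were incubated with a DNA-repair-mutant yeast strain. Growth was then read and compared against vehicle-treated controls.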
Assay [4] can be described thus: NCI Yeast Anticancer Drug Screen. Data for the cln2 rad14 strain (AID 165).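 Note: 0% = growth equal to vehicle treated cultures.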 The conditions noted are these: S. cerevisiae cln2 rad14 strain, at 50.0 µM, stronger effect = higher value. The method, boiled down:
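Test compounds were added to cln2 rad14 yeast cultures; inhibition of growth was then determined by comparison with vehicle treatment.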

Assay [5] in a line: NCI Yeast Anticancer Drug Screen. Data for the bub3 strain (AID 167). Conditions: S. cerevisiae bub3 mutant strain, at 50.0 µM, stronger effect = higher value. The method, boiled down: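 Compounds were applied to a genetically altered yeast strain carrying a cell-cycle control defect. Growth inhibition was scored against vehicle-treated controls.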
Assay [6] in a line: NCI Yeast Anticancer Drug Screen. Data for the mlh1 rad18 strain (AID 175). Conditions: S. cerevisiae mlh1 rad18 strain growth inhibition; at 50.0 µM; stronger effect = higher value. The method, boiled down:
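Inhibition values reflect reduced growth of mutant yeast versus vehicle-treated controls following compound exposure; the mutations affect DNA damage repair.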

Take `COC(=O)C(C(=O)C(=O)Nc1ccc([N+](=O)[O-])cc1)c1nc2ccc([N+](=O)[O-])cc2[nH]c1=O` (stereo not given): the growth inhibition in assay [1] was 8.95%; in assay [2], -3.1%; in assay [3], -32.5%; in assay [4], -41.2%; in assay [5], -0.85%; in assay [6] it was 8.75%.
As to `CCN(CC)CCOC(=O)OCCN(CC)CC`, the growth inhibition in assay [1] was -13.5%; in assay [2], -12.1%; in assay [3], -7.3%; in assay [4], 4.45%; in assay [5], 17.9%; in assay [6] it was -38.8%.
`Cn1c(=O)c2c(nc(C(c3ccccc3)c3ccccc3)n2C)n(C)c1=O`: the growth inhibition in assay [1] was -11.3%; in assay [2] it was -25.5%; in assay [3], -3.55%; in assay [4], -33.5%; in assay [5] it was 6.25%; in assay [6] it was -18.6%.
Turning to `c1csc(C2Nc3ccccc3N2)c1`, the growth inhibition is 17.6% in assay [1]; -4.1% in assay [2]; 25.6% in assay [3]; 15.2% in assay [4]; 0.5% in assay [5]; 20.4% in assay [6].
Consider `CC(=O)c1ccccn1`, for which the growth inhibition in assay [1] is -8.7%; in assay [2], -31.4%; in assay [3], -13.8%; in assay [4] it was -7.3%; in assay [5], -22.8%; in assay [6], -26.6%.
In the case of `CCN(CC)C(=O)/C(C)=C(\C)c1ccccc1`, the growth inhibition is -12.7% in assay [1]; 11.8% in assay [2]; -11.6% in assay [3]; 8.3% in assay [4]; 2.9% in assay [5]; -1.45% in assay [6].
In the case of `CC(C)(C)NCC1CCCC1`, the growth inhibition in assay [1] is 0.55%; in assay [2], -1.5%; in assay [3], 2.4%; in assay [4] it was -22.9%; in assay [5] it was -11.4%; in assay [6] it was -3.8%.
For `Cc1nn(C(=O)c2c(-c3ccccc3)noc2C)c(C)c1N=Nc1cc(C(F)(F)F)cc(C(F)(F)F)c1`, the growth inhibition is -6.2% in assay [1]; -8.85% in assay [2]; -2.9% in assay [3]; 20.5% in assay [4]; -2.7% in assay [5]; 0.6% in assay [6].
Take `c1ccc(-c2ccc(-c3ccccc3)c3nonc23)cc1`: the growth inhibition in assay [1] is -32.2%; in assay [2], -2.25%; in assay [3], -13.5%; in assay [4], 23.4%; in assay [5] it was 27.4%; in assay [6], -4.45%.
On to `CC(=O)Nc1ccccc1OC(=O)c1ccccc1`, for which the growth inhibition was 4.4% in assay [1]; -4.4% in assay [2]; 2.6% in assay [3]; 11.9% in assay [4]; 1.8% in assay [5]; -2.5% in assay [6].
Turning to `c1ccc2c3nnc(c2c1)SCCCSc1nnc(c2ccccc12)SCCCS3`, the growth inhibition in assay [1] is -9.3%; in assay [2] it was -13.3%; in assay [3], -2.5%; in assay [4] it was 1.6%; in assay [5], 1.8%; in assay [6], -0.95%.
For the compound `COCCc1ccncc1`, the growth inhibition in assay [1] is -0.85%; in assay [2], -35.3%; in assay [3], -31.3%; in assay [4], -6.45%; in assay [5], -15.8%; in assay [6] it was -7.9%.
For the compound `O=c1sccc2ccccc12`, the growth inhibition was 28.1% in assay [1]; 25.4% in assay [2]; 2.5% in assay [3]; 9.4% in assay [4]; 10.3% in assay [5]; 1.35% in assay [6].
Consider `C#CCNC(=O)CCC(N)C(=O)O` (stereo not given), for which the growth inhibition in assay [1] is -0.1%; in assay [2], -15.2%; in assay [3], -14.8%; in assay [4], 3.05%; in assay [5] it was -11.8%; in assay [6] it was 2.65%.
On to `CC(C)(C)C(=O)CN`, for which the growth inhibition is -19.4% in assay [1]; -10.1% in assay [2]; -9.55% in assay [3]; -71% in assay [4]; 11% in assay [5]; -2.65% in assay [6].
For the compound `OCC1CCCC(n2cnc3c(=S)nc[nH]c32)O1` (stereo not given), the growth inhibition in assay [1] was -8.4%; in assay [2], -21.8%; in assay [3] it was -20.2%; in assay [4], -10.7%; in assay [5], -42.2%; in assay [6], 6.4%.
With `CC(CC(C(=O)Nc1ccccc1)(c1ccccc1)c1ccccc1)N(C)C` (stereo not given), the growth inhibition in assay [1] is -0.2%; in assay [2], -18.2%; in assay [3], 3.55%; in assay [4], -2.15%; in assay [5], -5.1%; in assay [6], 6.2%.
In the case of `COc1cc(O)c(Cc2ccccc2O)c(O)c1C(=O)CCc1ccccc1`, the growth inhibition in assay [1] was -17.4%; in assay [2] it was -34.5%; in assay [3], -13.5%; in assay [4] it was -5.65%; in assay [5] it was -35.9%; in assay [6], -7.9%.
With `CC1=C(c2cc(C(=O)Nc3cccc(Cl)c3)nc(NC#N)n2)Sc2ccccc2N1`, the growth inhibition in assay [1] was 25.6%; in assay [2], 0.9%; in assay [3] it was -0.7%; in assay [4], 16.4%; in assay [5], 4.75%; in assay [6], 33.5%.
As to `OCCN(CCO)c1nc(N(CCO)CCO)nc(N(CCO)CCO)n1`, the growth inhibition is 19.8% in assay [1]; 16.4% in assay [2]; 20.2% in assay [3]; 31.5% in assay [4]; 17.2% in assay [5]; 19.6% in assay [6].
Turning to `CCCC1OCC(C)(CC)CO1` (stereo not given), the growth inhibition in assay [1] was 27.6%; in assay [2], -2.55%; in assay [3], -4.9%; in assay [4] it was 12%; in assay [5], -9.65%; in assay [6], -9.05%.
Take `C=C1C2C[C@@H]3OC4CC5O[C@]6(CC5OC4C(C)C3OC(=O)CC3CC[C@@H]4OC5C7OC8C[C@](CCC9CC(=C)[C@H](CCC(C[C@H]1C)O2)O9)(OC7C4O3)O[C@@H]85)C[C@@H]1O[C@@]2(CC(C)[C@@H]3OC(CC(=O)CCO)C(O)C[C@@H]3O2)CC(C)[C@@H]1O6` (stereo not given in full): the growth inhibition is 84.5% (active) in assay [1]; 88.5% (active) in assay [2]; 88.6% (active) in assay [3]; 84.5% (active) in assay [4]; 87.5% (active) in assay [5]; 87.3% (active) in assay [6].
As to `CC1CN(CNC(=O)NCN2CC(C)OC(C)C2)CC(C)O1` (stereo not given), the growth inhibition is 15.7% in assay [1]; -3.7% in assay [2]; 24.8% in assay [3]; 11.9% in assay [4]; 0.95% in assay [5]; -0.8% in assay [6].
Turning to `Cc1cc2c(cc1C)NC1C(=O)C(c3ccccc3Cl)OC1=N2` (stereo not given), the growth inhibition is -1.2% in assay [1]; -10.4% in assay [2]; -2.4% in assay [3]; 4.55% in assay [4]; 0.55% in assay [5]; 3.15% in assay [6].
Consider `c1ccc2c(c1)[nH]c1ccccc12`, for which the growth inhibition in assay [1] was -30.9%; in assay [2], -15.9%; in assay [3] it was 1.65%; in assay [4] it was -3.05%; in assay [5] it was -5.5%; in assay [6] it was 7.05%.
On to `O=[N+]([O-])c1ccc(P(=O)(Nc2ccc3ccccc3c2)Nc2ccc3ccccc3c2)cc1`, for which the growth inhibition in assay [1] is 34.5%; in assay [2], 15.2%; in assay [3], 15.5%; in assay [4], 0.2%; in assay [5], 13.1%; in assay [6], 46.5%.
Take `CC(C)CC(C)(CC(C)C)C(=O)O`: the growth inhibition is 9.95% in assay [1]; -7.75% in assay [2]; 7.8% in assay [3]; -1.5% in assay [4]; -1.3% in assay [5]; 11.8% in assay [6].
`Cc1ccc(S(=O)(=O)OC2CCC(C(C)(C)C)C(Cl)C2)cc1` (stereo not given): the growth inhibition in assay [1] was -8%; in assay [2], 8.3%; in assay [3] it was 3.2%; in assay [4] it was 9.55%; in assay [5] it was 3.35%; in assay [6] it was -6.75%.
As for `N#Cc1ccccc1-c1ccccc1/C=C/C(=O)O`, the growth inhibition in assay [1] was -20.4%; in assay [2], -5.9%; in assay [3], -9.5%; in assay [4], 11.8%; in assay [5], -8%; in assay [6] it was 12.4%.
In the case of `Cc1ccc(S(=O)(=O)CCC(=O)c2ccccc2)cc1`, the growth inhibition in assay [1] is 9.3%; in assay [2], 16%; in assay [3], 0.95%; in assay [4] it was 1.3%; in assay [5], 3.25%; in assay [6], 14.6%.
Turning to `CCOC(=O)NCC(Cl)(Cl)Cl`, the growth inhibition in assay [1] was -4.6%; in assay [2] it was 0.25%; in assay [3], -11.1%; in assay [4], -51.4%; in assay [5], 6.6%; in assay [6], -6.7%.
As to `CC1(C)C(=O)C(=Cc2ccco2)C1=O`, the growth inhibition was -18.9% in assay [1]; 0.85% in assay [2]; -23.4% in assay [3]; 3.2% in assay [4]; -14.2% in assay [5]; 13% in assay [6].
Turning to `COCOS(C)(=O)=O`, the growth inhibition in assay [1] was -4.05%; in assay [2], -14.3%; in assay [3], -2.85%; in assay [4], 4.8%; in assay [5], 9.4%; in assay [6], -3.65%.
Take `CC1CC(=O)CC[C@@H]1OCc1ccccc1` (stereo not given in full): the growth inhibition in assay [1] was 5.95%; in assay [2], -17.4%; in assay [3] it was -5.05%; in assay [4], 19.9%; in assay [5] it was -8.95%; in assay [6] it was 16.7%.
As for `O=[N+]([O-])c1ccc(Br)cc1`, the growth inhibition in assay [1] was -6.5%; in assay [2], -14.2%; in assay [3], 17.7%; in assay [4] it was 16.2%; in assay [5] it was -2.3%; in assay [6] it was 19.2%.
Consider `CCc1cccc(CC)c1NC1=CC(=O)C(=O)c2ccccc21`, for which the growth inhibition in assay [1] was 22.4%; in assay [2] it was 11.4%; in assay [3], 10%; in assay [4], 18.8%; in assay [5], 34.2%; in assay [6] it was 18.2%.
Regarding `S=c1[nH]ncn1/N=C/c1ccccc1Cl`, the growth inhibition in assay [1] is 23.6%; in assay [2], 37%; in assay [3], 54.4%; in assay [4] it was 22.9%; in assay [5], -5.65%; in assay [6] it was 37.6%.
`O=C(Nc1nc(C23CC4CC(CC(C4)C2)C3)cs1)c1cc2cc(Cl)ccc2oc1=O`: the growth inhibition in assay [1] was -32.2%; in assay [2], -37.5%; in assay [3] it was -2.35%; in assay [4], 10.6%; in assay [5] it was -28.1%; in assay [6], -38%.
As to `CC(=O)Nc1ccc(C(=O)N2C(=N)C(C#N)=C(O)/C2=C\c2ccc(Cl)c(Cl)c2)cc1`, the growth inhibition in assay [1] was -7.3%; in assay [2], -5.7%; in assay [3], -18.4%; in assay [4], 1.3%; in assay [5], -20.8%; in assay [6], 2.15%.
As for `COC(=O)C(N)Cc1ccc(OC)cc1` (stereo not given), the growth inhibition in assay [1] was -4.95%; in assay [2], -9.25%; in assay [3], 8.1%; in assay [4], -1.95%; in assay [5] it was 7.6%; in assay [6] it was 3.75%.
